Experimental data taken from PubChem BioAssay (NCI).
Compounds without any hit were thinned out: in the full panel of roughly 83,000, 20% have a hit.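 Note: values are percent growth. 100 is the growth of untreated cells, values between 100 and 0 indicate rising inhibition; between -100 and 0 indicates cell death.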 Values without a mark were called inactive. The source made the active and inactive calls. How the source made its calls: active means growth percent below 10; inactive means the rest.

What follows are molecules tested on HL-60(TB) leukemia (assay: NCI-60 one-dose screen, 48 h (100 = growth as untreated, 0 = no growth, -100 = all killed)). Conditions: 10 µM unless noted.

Work on `CCOC(=O)c1c(C)c2c(n1C)CSc1cc(S(=O)(=O)c3ccccc3)c(=O)[nH]c1-2` yielded a growth of 25% [100 µM].

Compared with `N#CC1=C(/N=C/c2ccccc2)Oc2c(ccc3ccccc23)C1c1ccc([N+](=O)[O-])cc1` (stereo not given), `COc1ccccc1/C(C)=N/NC(=O)CSc1nc2ccccc2c(=O)n1Cc1ccc(S(N)(=O)=O)cc1` is higher in growth: 99.1% for the first, 101% for the second.

Going from `Cc1onc2c(-c3ccccc3)n[nH]c(=O)c12` to `CNc1nc2c(s1)C(c1cccc(F)c1)CC(=O)N2` (stereo not given), the growth rises from 90.2% to 97.5%.

Going from `CC(C)c1ccccc1NC(=O)N1CCC(C(C)C)CC1` to `Cc1cccc(N2CCC(=O)NC2=S)c1`, the growth falls from 105% to 98.6%.

First: CCN(CC)S(=O)(=O)c1cccc([N+](=O)[O-])c1
Second: CCN(CC)CCNc1ccc([N+](=O)[O-])c2sc3ccccc3c(=O)c12
The growth of the first is higher: 95.5% for the first, 17% for the second.

First: NCCSSC/C=C\CSSCCN
Second: Cn1c(=O)c2[nH]c(NN)nc2n(C)c1=O
The growth of the first is lower: 59.1% for the first, 91.6% for the second.

First: Cc1ccc2c(c1)c(-c1nc(-c3c[nH]c4ncccc34)cs1)cn2C
Second: Cn1cc(-c2csc(-c3c[nH]c4ncccc34)n2)c2cc(Br)cnc21
The growth of the first is lower: 84.1% for the first, 87.6% for the second.

Going from `Nc1cc2c(cc1Cl)-c1ccc([N+](=O)[O-])cc1/C2=N\O` to `COc1cc2c(cc1[N+](=O)[O-])-c1ccc([N+](=O)[O-])cc1/C2=N/NC(N)=S`, the growth falls from 89.5% to 88.3%.

Going from `O=C1C=CC(=O)c2c(O)c(CO)c(CO)c(O)c21` to `COc1ccc(-c2nc(NCCO)[nH]c(=O)c2C#N)cc1`, the growth rises from 64.2% to 103%.

First: NS(=O)(=O)c1ccc(N2N=C(c3ccc(Br)cc3)CC2c2cn(-c3ccccc3)nc2-c2ccc(Cl)cc2)cc1 (stereo not given)
Second: CS(=O)(=O)c1nccc(-c2c(-c3cccc(OCc4ccccc4)c3)nc3sccn23)n1
The growth of the first is higher: 89.6% for the first, 82.8% for the second.

First: O=C(COc1ccc(-c2nc3cc(Cl)c(Cl)cc3[nH]2)cc1)N=Nc1c(O)[nH]c2ccccc12
Second: CC(C)(C)c1cc(-n2c(-c3ccc(Cl)cc3)nc3cc(C(=O)Nc4ccc(Cl)cc4)ccc32)n[nH]1
The growth of the first is higher: 68.5% for the first, 51.3% for the second.

First: CCN(CC)c1ccc(CNc2cc(C)nc3ccccc23)cc1
Second: CN(C)CCCNc1c2ccccc2nc2ccccc12
The growth of the first is higher: 81.1% for the first, 72.8% for the second.

First: O=C1N(C[P+](c2ccccc2)(c2ccccc2)c2ccccc2)CCCN1C[P+](c1ccccc1)(c1ccccc1)c1ccccc1
Second: Cc1ccc(S(=O)(=O)NN/C(N)=N\S(=O)(=O)c2cc(C)c(Cl)cc2SCc2ccccc2)cc1
The growth of the first is lower: 62.9% for the first, 83.6% for the second.

First: Cc1cc(=NO)cc(C)n1O
Second: CSc1ncc2ncn(C3OC(CO)C(O)C3O)c2n1 (stereo not given)
The growth of the first is lower: 81.6% for the first, 114% for the second.

First: Cc1nc(Nc2ccccn2)sc1C(=O)/C=C/c1ccc(Br)cc1
Second: Cc1cccc(C)c1Nc1nnc(-c2ccc(F)cc2)o1
The growth of the first is lower: 41.7% for the first, 99.9% for the second.

Work on `NC(=S)N=Nc1c(O)c2ccccc2c2ccccc12` yielded a growth of 100%.

For `C/C(=N\Nc1ccc(Cl)cn1)c1ccccn1`, the growth was -27.4% (active).
In the case of `COc1cnc2c(c1)C(=O)c1c-2n(CCCNC(C)C)c(=O)c2cc([N+](=O)[O-])ccc12`, the growth is reported as -65% (active).
In the case of `COc1cc2nc(-c3cccc4cccnc34)nc(NC3CCN(Cc4ccccc4)CC3)c2cc1OC`, the growth is reported as -63.4% (active).
For `COc1ccc2c(c1)CCc1[nH]nc(-c3cc(OC)c(OC)c(OC)c3)c1-2`, the growth was -20.4% (active).
`Cc1cc2ccccn2c1C(=O)c1ccc(C(=O)c2ccccc2)cc1` was tested, and the growth was -14.6% (active).
With `C=C1C(=O)O[C@H]2[C@H]1CC/C(COC(=O)NCc1ccc(Cn3c(=O)sn(-c4ccc(I)cc4)c3=O)cc1)=C\CC[C@@]1(C)O[C@@H]21` the growth was -32% (active).
`Cc1cc(C(=O)/C=C/c2ccc[nH]2)ccc1-n1ccc(C(F)(F)F)n1` was tested, and the growth was -21% (active).
In the case of `Cn1cc(-c2nonc2-c2c[nH]c3ccccc23)c2ccccc21`, the growth is reported as 1.04% (active).
In the case of `COc1ccc2nc3ccccc3c(NCc3ccccc3)c2c1`, the growth is reported as 8.18% (active).
`Nc1cc2c3c(cccc3c1)C(=O)N(CCN1CCCC1)C2=O` was tested, and the growth was 1.24% (active).
